Test results: PubChem BioAssay AID1460 (National Center for Advancing Translational Sciences (NCATS), 2008)
Among all 270,000 compounds or so, about 5,800 (2.1%) were called active. Another 16% or so got no clear call; they are omitted. Calls follow the shape of the dose curve; as a rule, active = well fitted inhibition curve with a large enough effect; inconclusive = small, poorly fitted or top-dose-only effect; inactive = flat fitted curve, though single readings scatter. Many of the other results were omitted from the sample, so actives are more common in it than they were.

target: Microtubule-associated protein tau (Homo sapiens) (UniProt P10636); assay: qHTS for Inhibitors of Tau Fibril Formation, Thioflavin T Binding; settings: recombinant tau K18 P301L (four-repeat tau fragment), heparin-induced fibrillization, ThT fluorescence; series mostly up to 57.4 µM; activity, negative = inhibition: at the top concentration; also: nearly all actives have a fitted effect of over 55% in size
Sequence (P10636 561-689 P618L limits assumed): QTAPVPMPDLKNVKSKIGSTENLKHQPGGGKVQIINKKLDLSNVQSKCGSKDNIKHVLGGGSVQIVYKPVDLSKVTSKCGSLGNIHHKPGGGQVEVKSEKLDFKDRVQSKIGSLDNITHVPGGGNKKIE
In short: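 In this qHTS, human K18 P301L tau is incubated with compound and heparin for 6 hr at 37 C, and Thioflavin T fluorescence then reports fibril load.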
% is scaled to controls: 0 for no effect and ±100 for the full control effect; potency is read from the fitted curve at half-maximal effect.

activity, negative = inhibition, inactive:
Cc1cc(/C=N/NC(=O)c2cccnc2)c(C)n1CC(C)C -11.4%, CCOC(=O)c1cc(-c2ccccc2)n(CCC(=O)Nc2ccccc2CC)c1C -1.04%, CCOc1ccc(C(c2c(C)[nH][nH]c2=O)c2c(C)[nH][nH]c2=O)cc1OCC -16.1%, O=C(NCc1ccccc1)c1cccc(NC(=O)N2CCSc3ncccc32)c1 5.68%, N#Cc1c2c(c(-c3ccccc3)[nH]c1=O)CCCC2 -3.54%, O=C(Nc1cccc2ncccc12)c1ccc(-c2ccc(Cl)cc2Cl)o1 -12.8%, Cc1ccc2c(c1)-c1c(cnn1CC(=O)Nc1ccccc1C#N)CO2 -7.6%, CCOC(=O)c1c(S(=O)(=O)N2CCCC(C(=O)NCc3cccc(C)c3)C2)c(C)n(C)c1C (stereo not drawn) 12%, Cn1c(=O)oc2cc(S(=O)(=O)CCC(=O)NCCc3ccc(Cl)cc3)ccc21 -5.87%, Cc1ccc2c(=O)c(C(=O)c3ccc(Cl)cc3)cn(CC(=O)NC3CCCCC3)c2n1 -11.7%, O=[N+]([O-])c1cccc(-c2nnc3c4ccccc4c4ccccc4n23)c1 -15.2%, CC(C)OCCCn1c(SCC(=O)c2ccccc2)nc2c(sc3ccccc32)c1=O -3.27%, CCOc1ccc(/C=N/NC(N)=S)cc1 -8.57%, CC(=O)NC(Cc1ccccc1)C(=O)NC1CCN(c2ncccc2[N+](=O)[O-])CC1 (stereo not drawn) 2.41%, Cc1ccc2nc(SCc3nnc(-c4ccccc4[N+](=O)[O-])o3)c(C#N)cc2c1 -1.14%, Cc1noc2ncnc(NCc3ccccc3Cl)c12 -8.51%, Cc1oc2ncnc(N3CCOCC3)c2c1C(=O)NCCc1ccccc1 4.33%, NS(=O)(=O)c1ccc2nc(NC(=O)COc3ccccc3)sc2c1 1.18%, Cc1ccc(Nc2ccc3cc(S(=O)(=O)N4CCCCC4)ccc3n2)cc1F 1.9%, CCC(=O)Nc1ccc(C)cc1-c1nc2ccccc2n(Cc2ccccc2)c1=O 4.56%, O=[N+]([O-])c1cccc2ncccc12 6.12%, O=C(NCc1ccccc1Cl)C1CCN(c2ncnc3c2nc2n3CCCCC2)CC1 -13.8%, CCOC(=O)c1c(C)[nH]c(C)c1S(=O)(=O)NCC(=O)NCc1cccc(C)c1 3.96%, CN1/C(=C\C(=O)c2oc3ccccc3c2N)C(C)(C)c2ccccc21 -9.9%, COc1ccc(S(=O)(=O)n2nc(C)c(S(=O)(=O)N3CCCCCC3)c2C)cc1 -5.22%, O=C(N/N=C\c1ccc(Br)cc1)c1ccc(Cn2cccn2)o1 4.04%, COC(=O)c1scc(-c2ccc(C)cc2)c1S(=O)(=O)Nc1cc(Cl)c(OC)cc1OC -2.57%, O=C(O)Cc1sc(-c2ccc(C(=O)O)cc2)nc1-c1ccccc1 2.5%, Cc1cccc(S(=O)(=O)c2cn(Cc3ccccc3)c3cc(N4CCOCC4)c(F)cc3c2=O)c1 -7.93%, COc1ccccc1CSc1nc2ccccc2[nH]1 -17.4%, N/C(=N\OC(=O)Cc1ccccc1[N+](=O)[O-])c1ccc(Br)cc1 -2.47%, COc1ccc(-c2ccc(=O)n(CC(=O)Nc3ccc(Br)cc3F)n2)cc1 -0.585%, CCCCNC(=O)C(=O)c1ccccc1NC(C)=O 0.0865%, COc1cc(C(=O)NCCc2csc3nc(-c4ccccc4C)nn23)cc(OC)c1OC -11.2%, CCn1c2ccccc2c2nnc(N3CCN(c4cc(C)ccc4C)CC3)nc21 -1.08%, COc1ccccc1-c1nc(SC)n[nH]1 3.07%, CCOc1ccccc1C(=O)NCC(c1ccc(N(C)C)cc1)N1CCCC1 (stereo not drawn) 5.21%, CCc1ccc(NC(=O)CSc2nc3c([nH]c4ccccc43)c(=O)n2-c2cccc(OC)c2)cc1 13.6%, COc1ccccc1NC(=O)Cn1cnc2ccc(S(=O)(=O)N3CCC(C)CC3)cc2c1=O 9.3%, CC(=O)c1cc2c(cc1N)OCO2 -6.51%, Cc1ccc(C(=O)c2ccc(N3CCN(C)CC3)c([N+](=O)[O-])c2)cc1 2.39%, COc1ccc(NS(=O)(=O)c2cc(NC(=O)/C=C/c3cc(OC)c(OC)c(OC)c3)ccc2N2CCCCC2)cc1 -3.88%, CCOC(=O)c1ccccc1C(=O)N1CCOCCOCCOCC1 -6.87%, COC(=O)CC1Oc2ccccc2-n2cc(-c3ccccc3)nc21 (stereo not drawn) -13.4%, CCOC(=O)c1cc(Sc2ccccc2N)cc(C(=O)OCC)n1 -0.497%, CCC(=O)N1N=C(c2ccc(OC)cc2)CC1c1cn(-c2ccccc2)nc1-c1cccs1 (stereo not drawn) -7.19%, COc1ccc(S(=O)(=O)NCC(c2ccc(N(C)C)cc2)N2CCCC2)cc1 (stereo not drawn) 6.51%, O=c1c(=O)n(Cc2c(F)cccc2Cl)ccn1Cc1ccccc1 -16.6%, CCOC(=O)c1ccccc1NS(=O)(=O)c1ccc(OC)cc1 -8.17%, Cc1[nH]c2ccccc2c1/C=N\NC(=O)Cn1nnc(-c2ccccc2)n1 3.95%, O=C(CCSCc1cccc(F)c1)NCc1ccccc1 12.1%, CN(C)c1ccnc2sc(C(=O)c3ccccc3)c(N)c12 -18.6%, O=C(NC(=S)Nc1ccc(S(=O)(=O)N2CCOCC2)cc1)c1ccccc1[N+](=O)[O-] -0.152%, COc1ccccc1CCNC(=O)c1cccn1-c1nnc(N2CCCCC2)s1 6.81%, CCOc1ccc(CNC(=O)c2cc(-c3ccc(Cl)s3)nc3ccccc23)cc1 4.88%, COc1cccc(C(=O)Nc2ccc(-c3cc(C(F)(F)F)nn3-c3ccccc3)cc2)c1 -2.4%, Cc1cc(-c2ccc(/C=N/n3cnnc3)o2)c([N+](=O)[O-])cc1C 5.29%, COc1ccc(OC)c(-c2nc(C(N)=O)c3c(n2)n(-c2ccc4c(c2)OCO4)c(=O)n3C)c1 -10.3%, Cc1cc(C)c2nc(NC(=O)c3ccc4c(c3)OCO4)sc2c1 -7.3%, CCOC(=O)c1[nH]c(C)c(CCC(=O)NCc2ccccc2C)c1C 4.91%, COc1cc(Cl)c(NC(=O)CC(C)S(=O)(=O)c2cc3c(cc2C)NC(=O)CO3)c(OC)c1 (stereo not drawn) 2.57%, N#Cc1c(NC(=O)CCCl)sc2c1CCCCC2 0.0781%, Cc1ccc(-c2cc(C(=O)N/N=C/C=C/c3ccco3)c3ccccc3n2)cc1C -8.53%, O=S(=O)(Nc1ccc2nc(-c3cccc(Cl)c3)oc2c1)c1ccccc1 10%, COc1cc(CNC(=O)c2cc3n(n2)CCCN(Cc2cccc(F)c2)C3=O)cc(OC)c1OC -16.7%, O=S(=O)(NCCS(=O)(=O)N1CCN(c2ccccc2)CC1)c1ccc(Cl)cc1 -4.85%, CCc1ccc(NC(=O)CCS(=O)(=O)c2cc3c(cc2Cl)NC(=O)CO3)cc1 1.33%, COc1cc(NC(=O)CSc2nc3nc(C)c(Cc4ccc(C)cc4)c(C)n3n2)cc(OC)c1OC 4.12%, CC(C)OC(=O)c1c(NC(=O)c2ccco2)sc2c1CCCC2 -13%, CCOC(=O)Cc1csc(NC(=O)CSc2ccc(Br)cc2)n1 5.76%, Cc1ccc(NC(=O)CSc2nc3c(c(=O)[nH]2)CN(Cc2ccc4c(c2)OCO4)CC3)cc1C 5.2%, CC(C)(C)c1ccc(S(=O)(=O)Nc2ccc(O)c(Sc3nc4ccccc4s3)c2)cc1 -17.4%, COc1cccc2c1cc1c(=O)n(CC(=O)N3CCN(c4cccc(Cl)c4)CC3)nc(C)n12 2.8%, CCCCN(CC)CCCNC(=O)c1nn(C)c2c1CSc1ccccc1-2 -0.916%, O=C(c1ccc(Br)cc1)N(Cc1cccs1)c1ccc(F)cc1 -14%, OCCC1CN(Cc2ccccc2-c2ccco2)CCN1Cc1ccsc1 (stereo not drawn) -0.703%, COc1ccc(Cl)cc1NC(=O)CCn1c(=O)c2cccn2c2ccccc21 -13.7%, CCC(=O)Nc1c(C(=O)N2CCN(c3ccc(F)cc3)CC2)oc2ccccc12 -8.2%, CCc1ccc(CNCc2c(C(=O)O)n(Cc3ccc(F)cc3Cl)c3cc(OC)ccc23)cc1 -12.6%, CN(Cc1ccccc1)c1ccc(-c2nc(-c3ccccc3)no2)cc1[N+](=O)[O-] -1.66%, Cc1nonc1C(=O)N/N=C/c1ccc(O)cc1 -13.5%

Potency, active:
Cc1cccc(COc2ccccc2/C=N/Nc2ccc([N+](=O)[O-])cc2)c1 3.16 µM, Cn1sc(=O)c2cc(S(=O)(=O)NC3CC3)ccc21 12.6 µM, CCN1/C(=C/C(=S)Nc2ccccc2)Sc2ccccc21 3.55 µM, Cc1ccc(NS(=O)(=O)c2ccc(N/N=C/c3ccccc3OCC(=O)O)c([N+](=O)[O-])c2)c(C)c1 12.6 µM, CCN1/C(=C\c2ccc3ccccc3[n+]2CC)Sc2cc(C)ccc21 15.8 µM, COc1ccc(/C=C/C(=O)c2cc(Br)ccc(=O)c2O)cc1 4.47 µM, Cc1ccc(NC(=O)c2c(NC(=O)CCC(=O)O)sc3c2CCCCC3)cc1 25.1 µM, O=C(NC(=S)Nc1cccc2c(O)cccc12)c1cccc(Br)c1 12.6 µM, CC[C@@H]1Cc2cc(O)ccc2C2=C1c1ccc(O)cc1C[C@H]2CC 17.8 µM, Oc1c(C=Nc2cccc3nsnc23)ccc2ccccc12 2.24 µM, CCOc1cccc(/C=N/N2C(=O)CSC2=S)c1O 22.4 µM, COc1ccc(OC)c(Nc2nc(-c3ccc(O)c(O)c3)cs2)c1 10 µM, CCCCOc1ccc(CN2C(=O)C(=O)c3cc(Br)cc(C)c32)cc1OC 28.2 µM, CNC(=O)c1c(NC(NC(=O)c2ccco2)C(=O)c2ccc(Cl)cc2)sc2c1CCCC2 (stereo not drawn) 25.1 µM, CCc1ccc(NC(=O)c2sc3nc4c(cc3c2N)CN(CC)CC4)cc1 10 µM, CCOC(=O)C1=C(c2ccc(OC)cc2)C(=O)c2ccccc2C1=O 14.1 µM, COC(=O)C1=C(C)NC2=C(C(=O)c3ccccc32)C1c1ccc(-c2ccc(C(=O)O)cc2)o1 (stereo not drawn) 8.91 µM
